Experimental data: PubChem BioAssay (Tox21)
Inconclusive results are not listed. A call without a number means that no potency is given here. Active and inactive are the calls of the source. Unless noted, the call rests on the fitted dose curve.

Assays:
[1] = Nuclear factor erythroid 2-related factor 2/antioxidant responsive element (Nrf2/ARE) small molecule agonists: qHTS cell viability counter screen in human keratinocytes (AID 1919968; active means well fitted cell-killing curve with a large enough effect in the repeat runs; further: nearly all actives have a fitted effect of over 55% in size)
Method in brief: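 Fluorescence read-out from CellTiter-Fluor after 1 h at 37 C. Wells held HaCaT-derived ARE-luciferase reporter cells (1,500/well) treated 23 h with DMSO-dissolved compounds. Run in the same wells as the luciferase agonist read.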

[2] = Nuclear factor erythroid 2-related factor 2/antioxidant responsive element (Nrf2/ARE) small molecule agonists: luciferase reporter gene qHTS assay in human keratinocytes (AID 1919969); further: nearly all actives have a fitted effect of over 35% in size; further: potency means the concentration at half of the fitted maximal effect
[3] = molecular target: Gonadotropin-releasing hormone receptor (Homo sapiens) (UniProt P30968); assay: Human gonadotropin-releasing hormone receptor (GnRHR) small molecule agonists, calcium flux assay in GnRHR-HEK293 cells (AID 1920063); further: nearly all actives have a fitted effect of over 35% in size
Method in brief: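 Calcium-dye fluorescence, Ex/Em=480/540, recorded every 1 sec over 3 min after compound addition to GnRHR-HEK293 cells. Cells had been seeded 18 hours earlier and dye-loaded for 1 hour at 37 C. Fifteen concentrations, triplicates.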

[4] = p53 small molecule agonists, cell-based qHTS assay with human liver microsomes (AID 1963577);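 further: p53 response element beta-lactamase reporter cells with liver microsomes plus NADPH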
Method in brief: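 With metabolic activation: human liver microsomes (0.5 mg/mL final) plus NADPH (0.5 mg/mL final) added alongside compounds to p53RE-bla cells; 16 h 37 C exposure; beta-lactamase read by LiveBLAzer fluorescence.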

[5] = p53 small molecule agonists, cell-based qHTS assay with rat liver microsomes (AID 1963578)
Method in brief: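 Metabolic activation by rat liver microsomes and NADPH, each 0.5 mg/mL final, added right after compounds to p53RE-bla reporter cells (4,000/well, plated 5 h earlier). 16 h at 37 C, then LiveBLAzer substrate for 2 h at room temperature in the dark; fluorescence read-out.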

[6] = p53 small molecule agonists, cell-based qHTS assay with human liver microsomes: qHTS cell viability counter screen (AID 1963579); further: nearly all actives have a fitted effect of over 45% in size
Method in brief: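 Metabolic activation used human liver microsomes and NADPH, both 0.5 mg/mL final, over 16 hours at 37 C on p53RE-bla cells (4,000/well). Cytotoxicity measured by CellTiter-Glo luminescence, 30 min at room temperature.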

[7] = p53 small molecule agonists, cell-based qHTS assay with rat liver microsomes: qHTS cell viability counter screen (AID 1963580); further: nearly all actives have a fitted effect of over 45% in size
Method in brief: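 Luminescent ATP readout (CellTiter-Glo, 30 min at room temperature) reports viability of p53RE-bla HCT-116 cells after 16 h at 37 C with test compounds under metabolic activation by rat liver microsomes and NADPH at 0.5 mg/mL final each.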

[8] = p53 small molecule agonists, cell-based qHTS assay (AID 1963582; active means well fitted activation curve with a large enough effect in the signal ratio in the repeat runs, not every such curve was filed as active; the % refers to the signal ratio)
Method in brief: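 Fluorescence intensity read-out of a beta-lactamase reporter under a p53 response element. Cells were exposed to DMSO-dissolved compounds for 16 h at 37 C, then developed with FRET substrate for 2 h at RT.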

[9] = molecular target: 5-hydroxytryptamine receptor 2A (Homo sapiens) (UniProt P28223); assay: 5-hydroxytryptamine receptor 2A (HTR2A) small molecule antagonists, cell-based qHTS assay (AID 1963586); further: nearly all actives have a fitted effect of over 45% in size
Method in brief: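 CHO cells stably expressing human HTR2A were plated for 18 h at 37 C, then loaded with calcium dye for 1 h. Compounds were preincubated 5 min at room temperature before DOI (4 nM solution) was added. Kinetic fluorescence was read for 3 min.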

[10] = molecular target: 5-hydroxytryptamine receptor 2A (Homo sapiens) (UniProt P28223); assay: 5-hydroxytryptamine receptor 2A (HTR2A) small molecule agonists, cell-based qHTS assay (AID 1963587); further: nearly all actives have a fitted effect of over 30% in size
Method in brief: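 HTR2A-CHO cells, plated 18 h at 37 C/5% CO2, dye-loaded 1 h at 37 C; compounds in DMSO added by pin tool (agonist mode). Intracellular calcium flux read as kinetic fluorescence on FDSS over 2 min at 1 s intervals.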

[11] = molecular target: Muscarinic acetylcholine receptor M1 (Homo sapiens) (UniProt P11229); assay: Cholinergic receptor muscarinic 1 (CHRM1) small molecule antagonists, cell-based qHTS assay (AID 1963588); further: nearly all actives have a fitted effect of over 40% in size
Method in brief: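 Compounds were tested at 15 concentrations in three independent runs. Dye-loaded CHRM1-CHO cells were exposed 5 min at room temperature before stimulation by acetylcholine added at 50nM. Intracellular calcium was read kinetically on FDSS for 3 min.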

[12] = molecular target: Muscarinic acetylcholine receptor M1 (Homo sapiens) (UniProt P11229); assay: Cholinergic receptor muscarinic 1 (CHRM1) small molecule agonists, cell-based qHTS assay (AID 1963589); further: nearly all actives have a fitted effect of over 35% in size
Method in brief: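 Calcium flux read-out: kinetic fluorescence at 1 sec intervals after pin-tool compound addition to dye-loaded CHRM1-CHO cells (human M1). Agonist mode; 15 concentrations tested in triplicate independent runs.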

[13] = cAMP Responsive Elements (CRE) small molecule agonists, cell-based qHTS assay (AID 1963590)
Method in brief: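 Beta-lactamase reporter readout: LiveBLAzer B/G FRET substrate, 2 h at room temperature, added after 3 h compound treatment of CRE-bla HEK 293T cells at 37 C/5% CO2.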

[14] = cAMP Responsive Elements (CRE) small molecule antagonists, cell-based qHTS assay (AID 1963591; active means well fitted inhibition curve with a large enough effect in the signal ratio in the repeat runs, not every such curve was filed as active; the % refers to the signal ratio)
Method in brief: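 HEK293T CRE-bla; 18 h preincubation; compound pin-transfer; NKH477 0.25 uM final, 3 h, 37 C; LiveBLAzer FRET substrate 2 h RT.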

[15] = molecular target: Beta-2 adrenergic receptor (Homo sapiens) (UniProt P07550); assay: Adrenergic beta2 receptor (ADRB2) small molecule antagonists, cell-based qHTS assay (AID 1963592); further: series mostly up to about 92 µM; nearly all actives have a fitted effect of over 50% in size
Method in brief: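 Assay format: CHO-ADRB2 cells, 18-20hr seeding at 37C/5% CO2, then compound plus 1nM isoproterenol agonist mix for 0.5hr RT. Homogeneous time-resolved fluorescence cAMP detection after 1hr, expressed as 665/615 nm ratio.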

[16] = molecular target: D(2) dopamine receptor (Homo sapiens) (UniProt P14416); assay: Dopamine D2 receptor (DRD2) small molecule agonists, cell-based qHTS assay (AID 1963594); further: nearly all actives have a fitted effect of over 35% in size
Method in brief: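 HEK293 cells stably expressing DRD2 were cultured 24 h at 37 C, then given Ro20-1724 (0.1 mM final) and compounds for 10 min at room temperature. NKH477 (200nM) was then added for 30 min. cAMP was read by HTRF.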

[17] = molecular target: D(2) dopamine receptor (Homo sapiens) (UniProt P14416); assay: Dopamine D2 receptor (DRD2) small molecule antagonists, cell-based qHTS assay (AID 1963595; active means well fitted inhibition curve with a large enough effect in the signal ratio in the repeat runs, with a control signal flat; the % refers to the signal ratio)
Method in brief: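 Antagonist mode in DRD2-HEK293 cells: after compound addition with 0.1 mM Ro20-1724, cells received quinpirole (12 nM) and NKH477 (200 nM) for 30 min at room temperature; HTRF cAMP read after 1 h detection.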

[18] = p53 small molecule agonists, cell-based qHTS assay: qHTS cell viability counter screen (AID 1963581); further: nearly all actives have a fitted effect of over 45% in size
Method in brief: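 Cytotoxicity read-out: ATP-based luminescence (CellTiter-Glo, 30 min RT) measured in the same wells as the p53 reporter assay, HCT-116 p53RE-bla cells, 16 h compound exposure at 37 C.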

[19] = molecular target: Beta-2 adrenergic receptor (Homo sapiens) (UniProt P07550); assay: Adrenergic beta2 receptor (ADRB2) small molecule agonists, cell-based qHTS assay (AID 1963593);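 further: CHO cells stably overexpressing human ADRB2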
Method in brief: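 CHO cells stably over-expressing ADRB2 were plated overnight at 37C, then dosed with compounds plus a stimulation mix containing 100uM IBMX and 25uM Ro-20-1724 for 0.5hr at room temperature. cAMP was measured by HTRF competition, 1hr.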

[20] = G protein-coupled receptor (GPCR) small molecule agonists, calcium flux assay: HEK293 wild type cell line counter screen (AID 1920065)
Method in brief: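 Agonist mode; 18 h seeding at 37 C, 1 h dye load at 37 C; compounds pinned from DMSO, ATP as positive control; kinetic fluorescence 480/540 nm, 3 min, 1 s reads; 15 concentrations, triplicate.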

Beta-2 adrenergic receptor (Homo sapiens), sequence (P07550 whole entry, looked up): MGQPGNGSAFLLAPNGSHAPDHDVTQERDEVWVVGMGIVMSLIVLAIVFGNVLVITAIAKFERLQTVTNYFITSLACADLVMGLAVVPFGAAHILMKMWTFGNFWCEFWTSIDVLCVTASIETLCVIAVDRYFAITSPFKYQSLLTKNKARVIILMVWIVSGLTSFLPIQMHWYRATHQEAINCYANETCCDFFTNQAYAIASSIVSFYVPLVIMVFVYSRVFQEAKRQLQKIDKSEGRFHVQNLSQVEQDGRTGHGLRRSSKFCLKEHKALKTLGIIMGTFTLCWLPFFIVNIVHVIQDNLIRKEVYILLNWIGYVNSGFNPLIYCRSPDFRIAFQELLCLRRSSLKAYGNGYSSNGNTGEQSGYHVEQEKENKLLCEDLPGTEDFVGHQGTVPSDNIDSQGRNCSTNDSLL
Gonadotropin-releasing hormone receptor (Homo sapiens), sequence (P30968 whole entry, looked up): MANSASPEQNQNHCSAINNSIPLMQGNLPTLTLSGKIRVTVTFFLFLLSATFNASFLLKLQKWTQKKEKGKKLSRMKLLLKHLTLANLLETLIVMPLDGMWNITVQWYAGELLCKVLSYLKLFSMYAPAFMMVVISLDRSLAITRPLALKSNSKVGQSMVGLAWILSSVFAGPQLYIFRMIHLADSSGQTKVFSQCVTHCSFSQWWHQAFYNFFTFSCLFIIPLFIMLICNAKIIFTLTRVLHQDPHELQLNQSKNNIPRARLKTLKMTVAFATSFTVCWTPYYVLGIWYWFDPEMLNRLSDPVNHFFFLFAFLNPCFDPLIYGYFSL
5-hydroxytryptamine receptor 2A (Homo sapiens), sequence (P28223 whole entry, looked up): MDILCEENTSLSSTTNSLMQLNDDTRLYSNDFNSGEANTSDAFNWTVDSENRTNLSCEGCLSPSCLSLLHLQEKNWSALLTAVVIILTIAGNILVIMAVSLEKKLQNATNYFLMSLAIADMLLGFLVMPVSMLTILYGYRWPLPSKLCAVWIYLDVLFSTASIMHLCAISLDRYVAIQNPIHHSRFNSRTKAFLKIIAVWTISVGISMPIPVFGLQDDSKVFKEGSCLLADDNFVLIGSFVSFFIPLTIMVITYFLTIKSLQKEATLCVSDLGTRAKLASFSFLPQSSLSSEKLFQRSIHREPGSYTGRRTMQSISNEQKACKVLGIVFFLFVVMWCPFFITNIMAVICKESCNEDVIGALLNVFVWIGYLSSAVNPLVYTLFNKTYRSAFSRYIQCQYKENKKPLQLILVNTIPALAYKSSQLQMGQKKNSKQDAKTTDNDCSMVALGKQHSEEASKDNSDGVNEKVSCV
D(2) dopamine receptor (Homo sapiens), sequence (P14416 whole entry, looked up): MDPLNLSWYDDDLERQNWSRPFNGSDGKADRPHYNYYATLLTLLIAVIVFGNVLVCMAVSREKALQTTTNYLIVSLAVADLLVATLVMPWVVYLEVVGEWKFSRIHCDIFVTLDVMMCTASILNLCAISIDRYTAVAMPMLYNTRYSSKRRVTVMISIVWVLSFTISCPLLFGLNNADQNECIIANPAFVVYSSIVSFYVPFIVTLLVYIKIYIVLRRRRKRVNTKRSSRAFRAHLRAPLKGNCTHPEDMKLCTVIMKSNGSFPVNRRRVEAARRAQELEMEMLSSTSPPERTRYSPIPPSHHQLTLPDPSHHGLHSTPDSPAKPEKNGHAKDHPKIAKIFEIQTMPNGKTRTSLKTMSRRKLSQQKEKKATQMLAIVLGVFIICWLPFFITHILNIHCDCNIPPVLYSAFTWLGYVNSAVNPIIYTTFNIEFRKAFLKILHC
Muscarinic acetylcholine receptor M1 (Homo sapiens), sequence (P11229 whole entry, looked up): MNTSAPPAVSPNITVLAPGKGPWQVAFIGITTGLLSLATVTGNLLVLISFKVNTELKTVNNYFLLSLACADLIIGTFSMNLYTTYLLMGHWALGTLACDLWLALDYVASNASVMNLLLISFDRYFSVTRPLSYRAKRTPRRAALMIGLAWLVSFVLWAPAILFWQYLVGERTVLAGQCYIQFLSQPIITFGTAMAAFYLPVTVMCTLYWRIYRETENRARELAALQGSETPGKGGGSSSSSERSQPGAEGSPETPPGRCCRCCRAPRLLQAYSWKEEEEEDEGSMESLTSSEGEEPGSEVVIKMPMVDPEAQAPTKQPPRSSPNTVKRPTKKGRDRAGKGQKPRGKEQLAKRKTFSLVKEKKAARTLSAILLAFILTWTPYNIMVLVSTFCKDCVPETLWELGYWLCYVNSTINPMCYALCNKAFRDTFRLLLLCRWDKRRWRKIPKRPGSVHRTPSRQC

Structure (SMILES)	Potency [1]	Potency [2]	Potency [3]	Potency [4]	Potency [5]	Potency [6]	Potency [7]	Potency [8]	Potency [9]	Potency [10]	Potency [11]	Potency [12]	Potency [13]	Potency [14]	Potency [15]	Potency [16]	Potency [17]	Potency [18]	Potency [19]	Potency [20]
CN(C)CCC#N	inactive	inactive	inactive	inactive	inactive	inactive	inactive	inactive	inactive	inactive	inactive	inactive	inactive	inactive	inactive	inactive	inactive			
COC(=O)c1ccc(CBr)cc1	inactive	6.19 µM (active)	inactive	inactive	inactive	inactive	inactive	inactive	inactive	inactive	inactive	inactive	inactive	inactive	inactive		inactive	inactive	inactive	
OC(Cc1ccccc1Cl)(Cn1cncn1)C1(Cl)CC1 (stereo not given)	inactive	inactive	inactive	inactive	inactive	inactive	inactive	inactive	inactive	inactive	inactive	inactive	inactive		inactive	inactive	inactive	inactive		inactive
O=[N+]([O-])c1ccc([As](=O)(O)O)cc1	inactive	inactive	inactive	inactive	inactive	inactive	inactive	inactive	inactive	inactive	inactive	inactive	inactive	inactive	inactive	inactive	inactive	inactive	inactive	inactive
C=C(Cl)CCl	inactive	inactive	inactive	inactive	inactive	inactive	inactive	inactive	inactive	inactive	inactive	inactive	inactive	inactive		inactive	inactive	inactive	inactive	inactive
C[C@]12CCC(=O)C(O)=C1CC[C@@H]1[C@@H]2CC[C@]2(C)C(=O)CC[C@@H]12	inactive	inactive	inactive	inactive	inactive	inactive	inactive	inactive	inactive		inactive	inactive			inactive	inactive	inactive	inactive		inactive
N#CC(Cl)Cl	inactive	59.5 µM (active)	inactive	inactive	inactive	inactive	inactive	inactive	inactive	inactive	inactive	inactive	inactive	inactive	inactive	inactive	inactive	inactive		inactive
CNC(=O)O/N=C/C(C)(C)S(C)(=O)=O	inactive	inactive	inactive			inactive	inactive	inactive	inactive	inactive		inactive	inactive	inactive	inactive	inactive	inactive	inactive	inactive	
Clc1cccc(Cl)c1Cl	inactive	inactive	inactive			inactive			inactive	inactive	inactive	inactive	inactive		inactive	inactive	inactive	inactive	inactive	
CCCCC#N	inactive	inactive	inactive	inactive	inactive	inactive	inactive	inactive	inactive	inactive	inactive	inactive	inactive	inactive	inactive	inactive	inactive	inactive		inactive
C=C(C)CCl	inactive	inactive	inactive	inactive	inactive	inactive	inactive	inactive	inactive	inactive	inactive	inactive	inactive	inactive	inactive	inactive	inactive	inactive		inactive
ClCC(Cl)(Cl)Cl	inactive	inactive	inactive	inactive	inactive	inactive	inactive	inactive	inactive	inactive	inactive	inactive	inactive	inactive	inactive	inactive	inactive	inactive		inactive
CCCCOCCOC(C)=O	inactive	inactive	inactive	inactive	inactive	inactive	inactive	inactive	inactive	inactive	inactive	inactive	inactive	inactive	inactive	inactive		inactive	inactive	inactive
COC[C@H](C)N(C(=O)CCl)c1c(C)csc1C	inactive	inactive	inactive	inactive	inactive	inactive	inactive	inactive	inactive	inactive	inactive	inactive	inactive	inactive	inactive		inactive	inactive	inactive	inactive
O=P(O)(Oc1ccccc1)Oc1ccccc1	inactive	inactive	inactive	inactive	inactive	inactive	inactive	inactive	inactive	inactive	inactive	inactive	inactive	inactive	inactive	inactive	inactive	inactive		inactive
CC(C)c1ccc(O)cc1	inactive	inactive	inactive	inactive	inactive	inactive	inactive	inactive	inactive	inactive		inactive	inactive	inactive	inactive	inactive	inactive	inactive	inactive	inactive
